From PubChem BioAssay (EPA / NIEHS)
Several values for one entry are separate records, joined by “and”; a condition that tells them apart may be missing. Equal values may be shown once. Inconclusive results are not listed. The source holds several records for some structures; these can differ, active in one and inactive in another. Activity calls are given as the source filed them. Rule for the calls, unless noted: active = hit-call score of the fitted dose curve at least 0.9, where 1 is the maximum; inactive = score below 0.9.

Assays:
[1] = biological target: Glucocorticoid receptor (Homo sapiens) (UniProt P04150); assay: ATG_GR_TRANS: Attagene TRANS-FACTORIAL HepG2 Assay for human Glucocorticoid Receptor (GR) (AID 2282978; active = hit-call score of the fitted dose curve at least 0.9, where 1 is the maximum;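 note: activators score as hits since higher reporter transcript over DMSO is fitted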); details: HepG2 Attagene TRANS GR reporter, mRNA transcription
Summary of the method: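 Fluorescent capillary-electrophoresis quantitation of reporter mRNA is the readout, taken 24 h after dosing human HepG2 cells carrying transiently transfected GAL4-UAS reporter units activated by chimeric NR-GAL4 fusions; activity scored as induction over DMSO.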

[2] = biological target: Bile acid receptor (Homo sapiens) (UniProt Q96RI1); assay: ATG_FXR_TRANS: Attagene TRANS-FACTORIAL HepG2 Assay for Farnesoid X Receptor (FXR) (AID 2282979; active = hit-call score of the fitted dose curve at least 0.9, where 1 is the maximum;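 note: hits raise reporter mRNA above DMSO so AC50 marks FXR activation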); details: HepG2 Attagene TRANS FXR-GAL4 reporter transcription
Summary of the method: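 After 24 h chemical treatment of transfected HepG2 cells, GAL4-UAS reporter transcripts driven by an exogenous FXR-GAL4 fusion were measured by RT-PCR and capillary electrophoresis. Increases over DMSO were fitted.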

[3] = biological target: Oxysterols receptor LXR-alpha (Homo sapiens) (UniProt Q13133); assay: ATG_LXRa_TRANS: Attagene TRANS-FACTORIAL HepG2 Assay for human Liver X Receptor alpha (LXRa) (AID 2282980; active = hit-call score of the fitted dose curve at least 0.9, where 1 is the maximum); details: HepG2 Attagene TRANS reporter, LXRa transactivation
Summary of the method: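 In this multiplexed TRANS system, compounds act on HepG2 cells carrying GAL4-UAS reporter units and a receptor-GAL4 fusion for 24 h. Induced reporter RNA is amplified, fluorescently labelled and sized by capillary electrophoresis, with DMSO as baseline.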

[4] = ATG_M_32_TRANS: Attagene TRANS-FACTORIAL HepG2 Assay for M32 Transcription Factor (Internal Marker) (AID 2282984; active = hit-call score of the fitted dose curve at least 0.9, where 1 is the maximum); details: HepG2 Attagene TRANS M32 internal marker reporter
Summary of the method: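 HepG2 cells transiently transfected with multiple GAL4-UAS reporter transcription units, dosed for 24 hours; reporter mRNA quantified by RT-PCR, 6-FAM primer extension, HpaI digestion and capillary electrophoresis. Gain-of-signal fitted versus DMSO baseline; internal background-control marker.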

[5] = biological target: Nuclear receptor subfamily 4 group A member 2 (Homo sapiens) (UniProt P43354); assay: ATG_NURR1_TRANS: Attagene TRANS-FACTORIAL HepG2 Assay for human Nuclear Receptor Related Protein 1 (NURR1) (AID 2282985; active = hit-call score of the fitted dose curve at least 0.9, where 1 is the maximum); details: HepG2 Attagene TRANS reporter, mRNA readout
Summary of the method: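 HepG2 cells transiently transfected with GAL4-UAS reporter units and chimeric NR-Gal4 constructs; chemical exposure 24 h. Reporter mRNA quantified by RT-PCR, fluorescent labelling and capillary electrophoresis; gain of signal fitted relative to DMSO baseline.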

[6] = biological target: Transcriptional activator Myb (Homo sapiens) (UniProt P10242); assay: ATG_Myb_CIS: Attagene CIS-FACTORIAL HepG2 Assay for human Myeloblastosis (Myb) Proto-Oncogene Transcription Factor (AID 2282986); details: HepG2 Attagene CIS-FACTORIAL Myb reporter transcription; actives raise or lower the signal
Summary of the method: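 Reporter transcript levels, quantified by fluorescent RT-PCR and capillary electrophoresis, serve as the read-out. Transfected HepG2 cells carrying cis-promoter reporter units are dosed for 24 hours, and curves are fitted bidirectionally against DMSO controls.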

[7] = ATG_NFI_CIS: Attagene CIS-FACTORIAL HepG2 Assay for human Nuclear Factor I (NFI) (AID 2282989); details: HepG2 cis-regulatory reporter, NFI response element transcription; actives raise or lower the signal
Summary of the method: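 Reporter transcription driven by endogenous transcription factors in HepG2 cells; 24 h treatment. Quantitation by labelled RT-PCR fragments on capillary electrophoresis, gain- or loss-of-signal relative to DMSO.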

[8] = biological target: Myc proto-oncogene protein (Homo sapiens) (UniProt P01106); assay: ATG_Myc_CIS: Attagene CIS-FACTORIAL HepG2 Assay for human Myelocytomatosis (Myc) Proto-Oncogene Transcription Factor (AID 2282990); details: HepG2, Attagene cis-reporter transcription factor activity; actives raise or lower the signal
Summary of the method: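 DMSO-normalised, bidirectionally fitted reporter mRNA signal. HepG2 cells transfected with cis reporter constructs, treated 24 h; transcripts detected by RT-PCR, 6-FAM primer extension and CE.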

[9] = ATG_NRF2_ARE_CIS: Attagene CIS-FACTORIAL HepG2 Assay for human Nuclear Factor Erythroid 2 Related Factor 2 (NFR2) response to Antioxidant Response Elements (ARE) (AID 2282992); details: HepG2 Attagene ARE/NRF2 reporter, transcription factor activity; actives raise or lower the signal;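 for AC50: reporter mRNA level measured by RT-PCR and capillary electrophoresis fluorescence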
Summary of the method: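 Multiplexed reporter mRNA profiling in HepG2 after a 24 h chemical exposure. Curves fitted in both directions relative to DMSO negative control.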

[10] = ATG_Oct_MLP_CIS: Attagene CIS-FACTORIAL HepG2 Assay for human Octamer-Binding Transcription Factor (Oct) (AID 2282993); details: HepG2 Attagene cis-factorial Oct reporter, mRNA; actives raise or lower the signal
Summary of the method: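 Transfected HepG2 cells, 24 h treatment. Reporter mRNA quantified by RT-PCR–capillary electrophoresis; bidirectional fitting against DMSO.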

[11] = biological target: Cellular tumor antigen p53 (Homo sapiens) (UniProt P04637); assay: ATG_p53_CIS: Attagene CIS-FACTORIAL HepG2 Assay for human p53 Transcription Factor (AID 2282994); details: HepG2 p53 cis-element reporter, Attagene mRNA; actives raise or lower the signal
Summary of the method: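 Multiplexed reporter mRNA assay in human HepG2 liver cells; cis-regulated units report endogenous factor activity. Values come from bidirectional curve fitting against DMSO negative control after 24 h treatment.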

[12] = BSK_3C_uPAR: BioMAP Diversity Plus: 3C Assay for Urokinase-type plasminogen activator receptor (uPAR) Biomarker Activity (AID 2282998); details: BioMAP 3C HUVEC, uPAR biomarker ELISA; actives raise or lower the signal
Summary of the method: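 Readout: ELISA for surface uPAR. System: human umbilical vein endothelial primary cells, 24 h after chemical exposure. Analysis: bidirectional fit, DMSO baseline.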

[13] = BSK_3C_VCAM1: BioMAP Diversity Plus: 3C Assay for Vascular cell adhesion molecule 1 (VCAM1) Biomarker Activity (AID 2282999); details: BioMAP 3C HUVEC, VCAM1 ELISA, cytokine-stimulated; actives raise or lower the signal
Summary of the method: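 Human umbilical vein endothelial cells were dosed with compound for 24 h, after which cell-surface VCAM-1 was quantified by ELISA. Bidirectional curve fitting used DMSO as negative control and activity baseline.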

[14] = BSK_4H_Eotaxin3: BioMAP Diversity Plus: 4H Assay for Eotaxin 3 Biomarker Activity (AID 2283000); details: primary human endothelial cells (HUVEC); actives raise or lower the signal
Summary of the method: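 ELISA quantitation of CCL26 (Eotaxin-3) protein from chemically dosed human vascular endothelial cells at 24 h; increases and decreases both scored relative to DMSO-treated baseline.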

[15] = biological target: Nuclear respiratory factor 1 (Homo sapiens) (UniProt Q16656); assay: ATG_NRF1_CIS: Attagene CIS-FACTORIAL HepG2 Assay for human Nuclear Respiratory Factor 1 (NRF1) Orphan Gene (AID 2282987); details: HepG2 NRF1 cis-element reporter, Attagene multiplex; actives raise or lower the signal
Summary of the method: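 Multiplexed cis-reporter assay, HepG2 cells, 24 h treatment. Total RNA → oligo(dT) RT → PCR with reporter-specific primers → 6-FAM primer extension → HpaI cut → CE. Bidirectional fit vs DMSO.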

[16] = ATG_NF_kB_CIS: Attagene CIS-FACTORIAL HepG2 Assay for human Nuclear Factor Kappa B (NF-kB) (AID 2282991); details: HepG2 Attagene cis-factorial NF-kB reporter mRNA; actives raise or lower the signal
Summary of the method: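 Transient MRTU transfection of human HepG2 liver cells → 24 h chemical exposure → total RNA, oligo(dT) RT → PCR, 6-FAM primer extension, HpaI digest 2 h 37 C → CE fragment analysis. Bidirectional fitting, DMSO negative control.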

[17] = BSK_3C_TissueFactor: BioMAP Diversity Plus: 3C Assay for Tissue Factor Biomarker Activity (AID 2282997); details: BioMAP 3C HUVEC, tissue factor biomarker readout; actives raise or lower the signal
Summary of the method: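 Endothelial monolayers (human umbilical vein, primary) are dosed, incubated 24 h, and assayed for Tissue Factor by ELISA; DMSO serves as negative control for bidirectional fitting.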

[18] = biological target: Hepatocyte nuclear factor 4-alpha (Homo sapiens) (UniProt P41235); assay: ATG_HNF4a_TRANS: Attagene TRANS-FACTORIAL HepG2 Assay for human Hepatocyte Nuclear Factor 4 alpha (HNF4a) (AID 2282982; active = hit-call score of the fitted dose curve at least 0.9, where 1 is the maximum); details: HepG2 HNF4a transactivation reporter, mRNA readout
Summary of the method: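 HepG2 cells transiently transfected with multiplexed GAL4-UAS reporter units responsive to chimeric NR-GAL4 proteins; compound exposure 24 h. Reporter mRNA quantified by RT-PCR, 6-FAM labelling, HpaI digestion and capillary electrophoresis; gain of signal versus DMSO baseline.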

[19] = biological target: Oxysterols receptor LXR-beta (Homo sapiens) (UniProt P55055); assay: ATG_LXRb_TRANS: Attagene TRANS-FACTORIAL HepG2 Assay for human Liver X Receptor beta (LXRb) (AID 2282981; active = hit-call score of the fitted dose curve at least 0.9, where 1 is the maximum); details: HepG2 Attagene TRANS GAL4-LXRb reporter, mRNA
Summary of the method: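 HepG2 cells transiently transfected with multiple reporter transcription units carrying chimeric NR-Gal4 proteins acting on GAL4-UAS reporters; compound exposure 24 h. Reporter mRNA quantified by RT-PCR, 6-FAM labelling, HpaI digestion and capillary electrophoresis; gain of signal versus DMSO.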

[20] = ATG_M_06_TRANS: Attagene TRANS-FACTORIAL HepG2 Assay for M06 Transcription Factor (Internal Marker) (AID 2282983; active = hit-call score of the fitted dose curve at least 0.9, where 1 is the maximum); details: HepG2 Attagene TRANS M06 internal marker reporter
Summary of the method: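 Internal-marker background readout from a multiplexed TRANS reporter system in HepG2; 24 h dosing; mRNA induction quantified by RT-PCR plus capillary electrophoresis fluorescence; DMSO as negative control and baseline.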

Measured: AC50

Oxysterols receptor LXR-alpha (Homo sapiens), sequence (Q13133 whole entry, looked up, the tested form may be a part): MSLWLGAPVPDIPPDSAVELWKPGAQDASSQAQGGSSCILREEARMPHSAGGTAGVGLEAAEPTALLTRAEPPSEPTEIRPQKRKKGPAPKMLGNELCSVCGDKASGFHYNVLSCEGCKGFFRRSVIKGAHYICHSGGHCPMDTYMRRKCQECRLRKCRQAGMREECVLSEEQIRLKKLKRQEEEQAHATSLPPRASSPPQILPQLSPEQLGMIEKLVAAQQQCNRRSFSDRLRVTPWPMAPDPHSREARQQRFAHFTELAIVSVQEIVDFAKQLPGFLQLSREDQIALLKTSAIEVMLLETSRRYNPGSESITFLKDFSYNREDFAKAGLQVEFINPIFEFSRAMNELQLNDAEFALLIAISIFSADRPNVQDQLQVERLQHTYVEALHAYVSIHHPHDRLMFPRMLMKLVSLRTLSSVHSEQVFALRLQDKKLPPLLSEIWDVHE
Myc proto-oncogene protein (Homo sapiens), sequence (P01106 whole entry, looked up): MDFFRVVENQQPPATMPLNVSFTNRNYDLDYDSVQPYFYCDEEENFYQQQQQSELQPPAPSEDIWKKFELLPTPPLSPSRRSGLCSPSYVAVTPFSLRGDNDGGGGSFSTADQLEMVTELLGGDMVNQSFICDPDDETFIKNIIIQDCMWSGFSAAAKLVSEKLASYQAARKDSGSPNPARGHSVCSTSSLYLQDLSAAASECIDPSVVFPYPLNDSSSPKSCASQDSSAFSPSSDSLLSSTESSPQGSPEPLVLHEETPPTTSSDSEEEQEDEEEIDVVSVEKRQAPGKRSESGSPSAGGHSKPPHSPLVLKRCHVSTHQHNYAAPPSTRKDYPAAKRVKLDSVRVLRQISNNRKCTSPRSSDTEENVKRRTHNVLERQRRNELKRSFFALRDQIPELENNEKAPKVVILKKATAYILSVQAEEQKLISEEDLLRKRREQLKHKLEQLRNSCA
Cellular tumor antigen p53 (Homo sapiens), sequence (P04637 whole entry, looked up): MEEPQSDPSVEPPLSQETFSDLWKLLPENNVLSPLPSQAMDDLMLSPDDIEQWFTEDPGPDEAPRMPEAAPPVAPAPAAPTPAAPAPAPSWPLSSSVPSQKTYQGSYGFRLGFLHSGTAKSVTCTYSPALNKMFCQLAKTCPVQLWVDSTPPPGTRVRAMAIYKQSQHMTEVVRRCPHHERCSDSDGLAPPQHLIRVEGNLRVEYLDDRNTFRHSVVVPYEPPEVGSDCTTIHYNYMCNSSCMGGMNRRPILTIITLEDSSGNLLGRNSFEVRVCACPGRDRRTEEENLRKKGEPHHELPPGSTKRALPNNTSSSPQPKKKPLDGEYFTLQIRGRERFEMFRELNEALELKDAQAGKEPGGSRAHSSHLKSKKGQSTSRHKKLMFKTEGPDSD
Hepatocyte nuclear factor 4-alpha (Homo sapiens), sequence (P41235 whole entry, looked up, the tested form may be a part): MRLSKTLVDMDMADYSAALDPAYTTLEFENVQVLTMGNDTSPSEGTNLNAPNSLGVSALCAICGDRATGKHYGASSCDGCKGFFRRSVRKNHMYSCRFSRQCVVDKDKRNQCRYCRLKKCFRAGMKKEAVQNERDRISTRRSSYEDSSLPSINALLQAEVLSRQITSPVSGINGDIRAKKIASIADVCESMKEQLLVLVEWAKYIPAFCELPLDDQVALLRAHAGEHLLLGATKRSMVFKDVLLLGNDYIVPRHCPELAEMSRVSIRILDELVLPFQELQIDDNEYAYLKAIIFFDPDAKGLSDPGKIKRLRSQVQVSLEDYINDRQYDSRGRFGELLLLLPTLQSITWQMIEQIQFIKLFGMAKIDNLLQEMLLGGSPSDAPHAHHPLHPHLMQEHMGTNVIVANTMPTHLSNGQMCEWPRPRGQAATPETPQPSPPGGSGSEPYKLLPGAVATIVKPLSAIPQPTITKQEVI
Transcriptional activator Myb (Homo sapiens), sequence (P10242 whole entry, looked up): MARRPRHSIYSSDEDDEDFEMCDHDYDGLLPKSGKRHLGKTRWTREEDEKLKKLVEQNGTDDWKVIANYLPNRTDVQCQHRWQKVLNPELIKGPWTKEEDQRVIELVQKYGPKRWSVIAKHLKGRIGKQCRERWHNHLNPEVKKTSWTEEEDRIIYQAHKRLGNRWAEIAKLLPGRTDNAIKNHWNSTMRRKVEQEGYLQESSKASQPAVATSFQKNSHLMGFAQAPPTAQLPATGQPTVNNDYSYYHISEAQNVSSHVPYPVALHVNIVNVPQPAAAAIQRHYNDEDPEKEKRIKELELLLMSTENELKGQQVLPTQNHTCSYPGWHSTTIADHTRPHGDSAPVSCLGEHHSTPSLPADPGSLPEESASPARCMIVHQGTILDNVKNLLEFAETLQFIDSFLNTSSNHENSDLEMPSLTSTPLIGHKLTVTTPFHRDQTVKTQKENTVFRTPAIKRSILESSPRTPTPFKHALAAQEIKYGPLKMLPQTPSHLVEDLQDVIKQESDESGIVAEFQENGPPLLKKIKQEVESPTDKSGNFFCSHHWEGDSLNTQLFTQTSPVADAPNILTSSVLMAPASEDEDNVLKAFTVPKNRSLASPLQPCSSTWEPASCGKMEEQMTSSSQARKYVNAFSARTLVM
Nuclear respiratory factor 1 (Homo sapiens), sequence (Q16656 whole entry, looked up): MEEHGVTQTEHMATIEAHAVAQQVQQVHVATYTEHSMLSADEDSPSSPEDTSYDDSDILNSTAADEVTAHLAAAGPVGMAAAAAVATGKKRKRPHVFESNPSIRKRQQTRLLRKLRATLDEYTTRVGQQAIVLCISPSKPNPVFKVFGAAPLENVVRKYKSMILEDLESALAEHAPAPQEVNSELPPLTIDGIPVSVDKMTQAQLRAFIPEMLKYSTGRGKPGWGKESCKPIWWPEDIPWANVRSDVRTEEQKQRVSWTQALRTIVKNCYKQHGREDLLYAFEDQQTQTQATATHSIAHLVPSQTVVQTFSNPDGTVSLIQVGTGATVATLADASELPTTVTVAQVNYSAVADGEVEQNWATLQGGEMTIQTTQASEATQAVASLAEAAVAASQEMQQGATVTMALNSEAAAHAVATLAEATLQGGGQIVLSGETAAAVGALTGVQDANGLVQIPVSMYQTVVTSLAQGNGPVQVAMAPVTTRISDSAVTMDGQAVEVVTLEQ
Bile acid receptor (Homo sapiens), sequence (Q96RI1 whole entry, looked up, the tested form may be a part): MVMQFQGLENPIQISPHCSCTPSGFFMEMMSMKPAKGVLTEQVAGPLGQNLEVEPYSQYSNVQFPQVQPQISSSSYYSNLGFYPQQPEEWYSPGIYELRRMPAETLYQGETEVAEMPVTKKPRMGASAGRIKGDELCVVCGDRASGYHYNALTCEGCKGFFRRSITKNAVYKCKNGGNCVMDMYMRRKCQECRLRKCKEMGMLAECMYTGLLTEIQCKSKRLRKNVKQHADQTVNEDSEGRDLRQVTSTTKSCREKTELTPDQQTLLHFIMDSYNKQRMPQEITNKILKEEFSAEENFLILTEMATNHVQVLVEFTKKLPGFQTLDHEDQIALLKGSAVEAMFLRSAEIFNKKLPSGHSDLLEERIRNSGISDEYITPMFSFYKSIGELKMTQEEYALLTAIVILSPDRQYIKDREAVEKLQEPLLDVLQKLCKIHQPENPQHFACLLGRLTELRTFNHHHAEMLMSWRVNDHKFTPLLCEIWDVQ
Nuclear receptor subfamily 4 group A member 2 (Homo sapiens), sequence (P43354 whole entry, looked up, the tested form may be a part): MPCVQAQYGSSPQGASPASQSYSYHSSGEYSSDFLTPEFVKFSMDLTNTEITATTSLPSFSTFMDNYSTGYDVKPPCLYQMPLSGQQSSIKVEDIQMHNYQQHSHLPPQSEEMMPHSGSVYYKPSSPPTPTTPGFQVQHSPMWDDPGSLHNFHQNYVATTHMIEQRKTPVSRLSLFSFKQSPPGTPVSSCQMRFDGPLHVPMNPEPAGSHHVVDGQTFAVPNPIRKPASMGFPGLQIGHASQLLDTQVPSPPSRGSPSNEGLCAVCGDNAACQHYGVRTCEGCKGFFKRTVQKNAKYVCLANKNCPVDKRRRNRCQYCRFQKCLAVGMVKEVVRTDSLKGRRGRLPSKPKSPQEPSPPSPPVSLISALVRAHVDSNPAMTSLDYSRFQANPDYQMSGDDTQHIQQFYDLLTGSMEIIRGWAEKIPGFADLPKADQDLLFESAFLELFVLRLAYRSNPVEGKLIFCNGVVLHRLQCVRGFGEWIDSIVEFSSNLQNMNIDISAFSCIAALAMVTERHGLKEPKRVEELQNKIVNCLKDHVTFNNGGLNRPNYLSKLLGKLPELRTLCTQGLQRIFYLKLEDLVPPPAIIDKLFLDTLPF
Glucocorticoid receptor (Homo sapiens), sequence (P04150 whole entry, looked up, the tested form may be a part): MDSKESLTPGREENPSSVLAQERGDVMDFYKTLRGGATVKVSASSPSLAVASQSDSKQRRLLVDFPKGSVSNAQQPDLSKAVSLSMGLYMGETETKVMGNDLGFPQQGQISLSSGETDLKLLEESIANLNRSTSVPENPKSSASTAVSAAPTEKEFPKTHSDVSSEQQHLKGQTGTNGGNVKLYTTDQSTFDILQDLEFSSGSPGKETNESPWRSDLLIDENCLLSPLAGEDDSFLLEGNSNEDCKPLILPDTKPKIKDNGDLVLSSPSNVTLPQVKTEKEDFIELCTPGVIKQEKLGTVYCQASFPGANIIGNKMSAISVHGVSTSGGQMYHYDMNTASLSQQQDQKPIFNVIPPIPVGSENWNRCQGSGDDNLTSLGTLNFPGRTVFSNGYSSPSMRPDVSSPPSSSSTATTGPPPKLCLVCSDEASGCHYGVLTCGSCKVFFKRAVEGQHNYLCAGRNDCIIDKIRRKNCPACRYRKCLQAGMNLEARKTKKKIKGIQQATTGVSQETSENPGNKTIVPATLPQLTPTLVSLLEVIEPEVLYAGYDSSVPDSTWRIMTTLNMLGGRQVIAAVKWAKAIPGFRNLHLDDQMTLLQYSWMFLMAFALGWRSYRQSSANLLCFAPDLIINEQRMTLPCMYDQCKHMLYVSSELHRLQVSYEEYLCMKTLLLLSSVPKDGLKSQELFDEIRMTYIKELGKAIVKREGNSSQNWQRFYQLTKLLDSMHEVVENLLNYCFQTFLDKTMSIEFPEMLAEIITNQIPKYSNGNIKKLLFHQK

Cc1oc2c(NC(=O)c3c(Cl)cccc3Cl)cccc2c1C(C)(C)O
active: [11] 25.6 µM | [12] 25.7 µM | [14] 7.04 µM
not listed: [15] | [16] | [17] | [18] | [19] | [20]
inactive: all other assays above

Cc1c2ccccc2c(C)c2c1ccc1ccccc12
active: [9] 12.4 µM | [12] 15.2 µM | [13] 20 µM | [14] 28.6 µM
not listed: [5] | [8] | [18] | [19] | [20]
inactive: all other assays above

O=C1O[C@H]([C@@H](O)CO)C(O)=C1O
not listed: [2] | [8] | [16] | [17] | [19] | [20]
inactive: all other assays above

CCCCCCCCOC(=O)c1cc(O)c(O)c(O)c1
active: [2] 43 µM | [3] 52.2 µM | [5] 24.2 µM | [9] 5.96 µM | [17] 20 µM | [12] 36.3 µM | [13] 32.5 µM | [14] 17.3 µM
not listed: [8] | [19] | [20]
inactive: all other assays above

Clc1ccccc1C(c1ccccc1)(c1ccccc1)n1ccnc1
active: [9] 5.21 µM | [10] 11.1 µM | [17] 31 µM | [12] 14.8 µM | [13] 33.1 µM | [14] 31.3 µM
not listed: [3] | [4] | [18] | [19] | [20]
inactive: all other assays above

c1ccc(C[n+]2cccc3ccccc32)cc1
active: [9] 67.9 µM
not listed: [5]
inactive: all other assays above

CCO[Si](CCCNC(N)=O)(OCC)OCC
not listed: [3] | [16] | [18] | [19] | [20]
inactive: all other assays above

CN1C(=O)N(c2ccccc2Br)Cc2cnc(Nc3ccc4c(c3)OCC(CO)O4)nc21 (configuration not stated)
active: [10] 9.54 µM | [11] 0.0368 µM | [12] 10.7 µM | [13] 33.6 µM | [14] 9.49 µM
not listed: [3] | [8] | [17] | [18] | [19] | [20]
inactive: all other assays above

O=C1CCC(C2CCCCC2)CC1
active: [6] 147 µM | [9] 100 µM [middle of 4 runs] | [11] 166 µM
inactive: [1] | [2] | [3] | [4] | [5] | [6] | [7] | [16] | [10] | [11] | [17] | [12] | [13] | [14]

CCCCCCCCCCCC[N+](C)(C)C
inactive: [1] | [2] | [3] | [18] | [20] | [4] | [5] | [6] | [15] | [7] | [8] | [16] | [10] | [11]
active: [9] 25.3 µM and 18.9 µM | [10] 20 µM | [12] 20 µM | [13] 25.8 µM | [14] 29.9 µM

CCCCOC(=O)CC(CC(=O)OCCCC)(OC(C)=O)C(=O)OCCCC
not listed: [3] | [8] | [19] | [20]
inactive: all other assays above

CC(C)(c1cc(Br)c(O)c(Br)c1)c1cc(Br)c(O)c(Br)c1
inactive: [1] | [2] | [19] | [18] | [4] | [5] | [6] | [16] | [11]
active: [7] 57.6 µM and 54.7 µM | [9] 55.9 µM and 57.6 µM | [10] 47 µM and 40.3 µM | [11] 22.9 µM | [17] 31.1 µM | [12] 31.6 µM | [13] 32.1 µM | [14] 30.1 µM

Cc1cn([C@H]2C[C@H](N=[N+]=[N-])[C@@H](CO)O2)c(=O)[nH]c1=O
not listed: [3] | [5] | [15] | [17] | [19]
inactive: all other assays above
